# High-throughput results from PubChem BioAssay.
# Shown are actives, neighbours in structure and some others; about 3.9% of the full set was active somewhere.
# BoNT-F LC inh: BoNT/F light chain protease inhibitors, primary screen, biochemical, flow cytometry, MLPCN library. Multiplex microsphere protease cleavage assay. inhibition, % at 10 µM. 360,000 compounds, 0.22% hits; in the data active = inhibition above about 35%, passing the limit was not always enough; also: plate controls were buffer without enzyme for full effect and enzyme alone for no effect
# Autofluor counter: counter-screen for toxin protease inhibitors: compound fluorescence. compound autofluorescence counterscreen, microsphere flow cytometry; stronger effect = higher value. fluorescence intensity (concentration not given with the values). 360,000 compounds, 3.1% hits. AID 624483; in the data active = fluorescence intensity above about 16000
# BoNT-A LC inh2: BoNT/A light chain protease inhibitors, primary screen, biochemical, flow cytometry, MLPCN library. Botulinum neurotoxin type A light chain protease (Clostridium botulinum A str. ATCC 3502). multiplex microsphere protease substrate cleavage. inhibition, % at 10 µM. 360,000 compounds, 0.17% hits. AID 588499, 2011; also: plate controls were buffer without enzyme for full effect and enzyme alone for no effect
# CCHF vOTU inh-1: CCHFV vOTU protease inhibitors, primary screen, biochemical, Pep-AMC substrate, fluorescence. Crimean-Congo hemorrhagic fever virus L polyprotein viral ovarian tumor (vOTU) protease …. inhibition, % at 11.5 µM. 370,000 compounds, 0.55% hits. AID 651958, 2012; in the data active = inhibition above about 30%; also: 0% = vehicle wells with enzyme and 100% = no enzyme wells
# Anthrax LF inh2: Bacillus anthracis LF protease inhibitors, primary screen, biochemical, multiplex microsphere, MLPCN library; multiplex microsphere protease cleavage assay; inhibition, % at 10 µM; Lethal factor (Bacillus anthracis), P15917; 360,000 compounds, 0.12% hits; AID 588501, 2011; also: plate controls were buffer without enzyme for full effect and enzyme alone for no effect
# Target sequence (P15917 whole entry, looked up): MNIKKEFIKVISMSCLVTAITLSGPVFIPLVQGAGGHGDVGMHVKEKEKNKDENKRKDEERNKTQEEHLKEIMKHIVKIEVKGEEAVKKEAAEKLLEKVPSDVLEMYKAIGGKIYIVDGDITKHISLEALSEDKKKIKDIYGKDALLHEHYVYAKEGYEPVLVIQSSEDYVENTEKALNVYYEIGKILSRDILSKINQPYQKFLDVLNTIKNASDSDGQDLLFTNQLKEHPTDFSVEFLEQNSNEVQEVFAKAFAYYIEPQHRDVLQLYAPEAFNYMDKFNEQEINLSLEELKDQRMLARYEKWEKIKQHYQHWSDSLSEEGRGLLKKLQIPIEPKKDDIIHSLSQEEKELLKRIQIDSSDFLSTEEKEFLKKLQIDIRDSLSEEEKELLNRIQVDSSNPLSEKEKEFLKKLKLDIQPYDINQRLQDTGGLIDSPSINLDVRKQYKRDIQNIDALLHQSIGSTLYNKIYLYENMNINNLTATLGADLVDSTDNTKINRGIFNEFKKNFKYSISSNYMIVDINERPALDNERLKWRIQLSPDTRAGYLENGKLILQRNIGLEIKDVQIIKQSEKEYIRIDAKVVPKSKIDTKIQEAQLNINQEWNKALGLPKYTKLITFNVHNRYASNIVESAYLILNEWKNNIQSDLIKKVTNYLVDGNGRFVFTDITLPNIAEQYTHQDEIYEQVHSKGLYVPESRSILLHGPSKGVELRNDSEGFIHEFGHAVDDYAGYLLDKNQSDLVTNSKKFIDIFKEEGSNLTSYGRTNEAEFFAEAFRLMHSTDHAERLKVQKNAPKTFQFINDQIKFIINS
# SARS 3CLpro inh: SARS-CoV 3CLpro protease inhibitors, primary screen, biochemical, quenched FRET; Replicase polyprotein 1ab (Severe acute respiratory syndrome coronavirus), P0C6X7; recombinant SARS-CoV 3CLpro, quenched FRET peptide cleavage; inhibition, % at 6 µM; 290,000 compounds, 0.14% hits; in the data active = inhibition above about 12%
# CCHF vOTU inh-2: CCHFV vOTU protease inhibitors, confirmation, biochemical, Pep-AMC substrate, fluorescence | 1,900 compounds, 17% hits | shares compounds with CCHF vOTU inh-1 | inhibition, % at 11.5 µM | Recombinant CCHFV vOTU | AID 686976, 2013; in the data active = inhibition above about 30%
# Starred values were filed as active, the others as inactive; ? = inconclusive; / = no result given. Rule as the data show it, unless noted: active = inhibition above about 30%; inconclusive = no clear call, values can overlap the other calls; inactive = below that.
SMILES,BoNT-F LC inh,Autofluor counter,BoNT-A LC inh2,CCHF vOTU inh-1,Anthrax LF inh2,SARS 3CLpro inh,CCHF vOTU inh-2
COc1ccc2c(c1)Cc1sc(NC(=O)c3ccco3)nc1-2,-6.5,3373,-0.5,104.6*,-2.6,-13.3,-6.1
CCCCC(c1nc2ccccc2[nH]1)n1c(-c2ccccc2)nc2cc(C)c(C)cc21 (stereo not drawn),-19.4,6080,-2.4,15.1,-0.4,/,/
CC1(C)C2([N+](=O)[O-])CN3CC1([N+](=O)[O-])CN(C2)C3C(O)C(O)C(O)CO (stereo not drawn),-4.7,4765,-1.1,9.2,-10.3,1.6,/
Cc1ccc2c(c1)c1c(n2CC(O)CNC(C)(C)C)CCCC1 (stereo not drawn),-26.3,6416,0.8,56.9*,-20.0,-2.1,-13.7
O=C(N/N=C/c1cccs1)c1cccc(NC(=O)c2ccc(Cl)cc2)c1,/,/,/,45.6*,/,-0.8,5.2
NC(=O)CSc1nnc(-c2ccncc2)o1,1.4,2154,-0.2,-8.2,0.1,-3.7,/
CCC(CNc1cc(OC)cc2cccnc12)NC1CCCCC1 (stereo not drawn),?,2533,-3.4,109.8*,-39.2,4.6,102.3*
CC(C)[C@H](NC(=O)N1c2ccccc2NC(=O)[C@@H]1C(C)C)C(=O)N1CCC(C(=O)O)CC1,-1.2,5510,-0.5,4.7,-5.4,7.9,/
CCCc1nc2c([nH]1)c(=O)n(C)c(=O)n2C,?,4112,-3.0,32.3*,2.4,-3.5,-29.1
NC(=Nc1ccc(Cl)cc1)c1ccccc1,-0.7,4174,-0.8,-33.5,-2.4,-2.9,/
O=C(Nc1ccc2oc(-c3ccccc3)nc2c1)c1cc(-n2cnnc2)ccc1Cl,-9.6,4432,0.1,12.3,-8.1,-2.6,/
O=C(O)C1(c2ccccc2)CCN(S(=O)(=O)c2ccccc2)CC1,-4.1,4504,-0.5,2.2,-2.7,4.0,/
Cc1nnc(N/N=C/c2cc(C)n(-c3ccc(F)cc3)c2C)n1N,-15.7,1951,-0.1,99.1*,-1.0,-4.6,-8.9
O=C(CSc1nnc(-c2ccccn2)n1Cc1ccccc1)N1CCOCC1,3.7,3668,-0.8,7.2,-2.2,1.7,/
Cc1noc(C)c1C(=O)OCC(=O)Nc1ccc(N2CCOCC2)cc1,/,/,/,31.7*,/,/,-11.5
CCc1ccc(OCC(=O)Nc2ccc(S(=O)(=O)Nc3cc(C)on3)cc2)c(Br)c1,-1.5,5734,1.2,44.0*,0.3,11.1,1.8
CCOc1ccc(/C=C/c2[nH]c(=O)[nH]c(=O)c2[N+](=O)[O-])cc1,-11.4,3812,-3.0,5.9,2.7,-7.7,/
CCc1c(C)nc2c(C)cccc2c1SCCC#N,1.3,2234,0.1,32.5*,1.0,-4.6,-10.6
CC(CCc1ccccc1)NC(=O)c1ccc(NC(=O)c2ccccc2)cc1 (stereo not drawn),0.1,2170,-0.3,32.1*,-0.5,-0.5,-7.7
COc1ccc(S(=O)(=O)NCCOc2ccccc2)cc1C,6.3,3363,0.3,-3.4,-9.2,-4.4,/
COCCCN1C(=O)c2ccc(C(=O)OCC(=O)N3CCN(c4ccccc4)CC3)cc2C1=O,5.7,4470,5.0,1.6,-3.7,/,/
COc1ccc(C2CC(C(F)(F)F)n3nc(C(=O)Nc4c(C)n(C)n(-c5ccccc5)c4=O)c(Cl)c3N2)cc1 (stereo not drawn),/,/,/,/,/,-2.5,/
CC(C)N(CC(O)COc1ccc(CC(N)=O)cc1)CC(O)COc1ccc(CC(N)=O)cc1 (stereo not drawn),3.3,2931,0.9,-10.4,5.9,-2.4,/
Cc1ccc(NC2=NC(c3ccc(F)cc3)n3c(nc(C)cc3=O)N2)cc1 (stereo not drawn),?,3768,-0.1,-11.0,-5.6,0.4,/
CCOC(=O)C1=CC(=O)CC(C)(C)O1,1.7,3848,-0.1,5.5,1.0,/,/
SMILES,BoNT-F LC inh,Autofluor counter,BoNT-A LC inh2,CCHF vOTU inh-1,Anthrax LF inh2,SARS 3CLpro inh,CCHF vOTU inh-2
Cc1nn(C)cc1C1C(C#N)=C(N)N(c2ccc(F)c([N+](=O)[O-])c2)C2=C1C(=O)CCC2 (stereo not drawn),-2.7,7123,0.8,29.8*,-2.0,1.5,-4.4
COc1ccccc1N(/N=C1\Sc2ccccc2C1=O)C(C)=O,-6.6,6305,-0.4,31.6*,-12.1,0.1,5.2
COc1ccc2c(c1)[C@@]1(OCCC=C[C@H]1C)C(=O)N2Cc1ccc(Br)cc1,/,/,/,8.4,/,/,/
C=CC[C@@H](Cc1ccc(F)cc1)C(=O)OC[C@H]1CCCN1C(=O)[C@@H](CC=C)CC(=O)N(CCO)Cc1ccccc1,-0.2,3567,-0.2,31.0*,-4.0,/,5.1
CC1(C(=O)NCc2cccc(C(F)(F)F)c2)CCN1CCc1ccccc1 (stereo not drawn),-15.4,5060,-2.2,31.5*,-2.7,/,2.8
COc1ccc(NC(=O)c2ccccc2NC(=O)c2ccccc2)cc1,4.4,3668,-0.2,-0.8,-1.3,3.7,/
CC1=NN(c2ccccc2)C(=O)/C1=C/c1cccc(C)c1,5.3,3815,0.1,75.9*,1.8,2.6,-18.3
COC(=O)c1ccc(N=NNc2ccc(C(=O)OC)cc2)cc1,-5.7,9022,-0.3,33.1*,-3.8,-2.2,-9.1
CCCCc1nnc(NC(=O)C2=COCCO2)s1,-6.9,5961,0.3,32.7*,-1.8,-1.2,-16.8
Nc1cnn(Cc2ccccc2F)c1,-14.9,4040,-1.1,33.8*,-9.3,3.5,7.2
O=C(N/N=C/c1cccs1)c1cccc(S(=O)(=O)Nc2ccc(Cl)cc2)c1,-3.4,2660,-1.0,-1.4,2.0,-2.4,/
O=C(CSc1nccc2ccccc12)N1CCN(c2ccccn2)CC1,-5.0,5576,0.3,65.2*,3.0,1.8,-9.9
CNC(=O)c1ccccc1Sc1cccc2cccc(C(=O)O)c12,-9.9,3851,0.9,-0.8,8.4,-2.5,/
Cc1ccc([C@@H]2CC=C(C(=O)O)[C@H](c3ccc(F)cc3)N2S(=O)(=O)c2ccc(C)cc2)cc1,-7.4,4093,0.5,17.3,-4.4,/,/
COc1ccc(NC(=O)Nc2ccccc2OC)cc1,-10.1,8262,-1.1,0.5,-0.9,3.6,/
O=C(NC1=C(Nc2ccc(Cl)cc2)C(=O)c2ccccc2C1=O)c1ccccc1,-7.3,2563,-1.7,17.6,-1.6,1.1,/
O=C(COC(=O)c1ccc2c(c1)OCO2)Nc1ccccc1F,-5.0,3061,-0.3,-9.1,-10.0,/,/
Cc1ccc([C@@H]2CC=C(C(=O)O)[C@H](c3ccc(C(C)(C)C)cc3)N2S(=O)(=O)c2ccc(C)cc2)cc1,-2.1,3772,-0.2,41.5*,-5.4,/,19.4
NC1=C(Cl)C(=O)c2ccccc2C1=O,5.8,4328,0.2,80.7*,-2.2,/,80.6*
